Measured values taken from PubChem BioAssay AID1159580 (chemical genetic matrix, 2015).
The campaign covered roughly 5,500 compounds. About 2,000 (36%) were called active. Roughly 18% stayed inconclusive and do not appear here. Rule as the data show it: active = normalized growth mostly below about 0.91 (no sharp cut-off); inconclusive = no clear call, values can overlap the other calls; inactive = mostly above about 0.92. The list shows a part of the results.

Assay: chemical genetic growth profiling, strain panel (AID 1159580);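 also: tested at 20 µM; growth read once vehicle control cultures reached saturation at 30 °C; 1 = growth at the plate median or of vehicle wells; lower values mean less growth of the strain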
Details: growth OD

Measured: normalized growth

NC(=O)N/N=C\c1ccc([N+](=O)[O-])o1
inactive: S. cerevisiae deletion strains, locus YJR066W, strain TOR1, hits give low values 0.911 | S. cerevisiae deletion strains, locus YKL009W, strain mrt4, hits give low values 0.979 | S. cerevisiae deletion strains, locus YKL068W, hits give low values 0.994 | S. cerevisiae deletion strains, locus YKL085W, strain MDH1 (second series), hits give low values 0.987 | S. cerevisiae deletion strains, locus YKL085W, strain MDH1, hits give low values 0.987 | S. cerevisiae deletion strains, locus YKL160W, strain elf1, hits give low values 0.983 | S. cerevisiae deletion strains, locus YKL190W, strain CNB1, hits give low values 1.02 | S. cerevisiae deletion strains, locus YKR001C, strain vps1, hits give low values 0.95 | S. cerevisiae deletion strains, locus YKR026C, strain gcn3, hits give low values 1 | S. cerevisiae deletion strains, locus YKR091W, strain srl3, hits give low values 0.991 | S. cerevisiae deletion strains, locus YLL001W, strain dnm1, hits give low values 0.995 | S. cerevisiae deletion strains, locus YLL026W, hits give low values 0.999 | S. cerevisiae deletion strains, locus YLL041C, strain sdh2, hits give low values 0.995 | S. cerevisiae deletion strains, locus YLR027C, strain aat2, hits give low values 1 | S. cerevisiae deletion strains, locus YLR039C, strain RIC1, hits give low values 1.03 | S. cerevisiae deletion strains, locus YLR058C, strain SHM2, hits give low values 0.994 | S. cerevisiae deletion strains, locus YLR102C, strain apc9, hits give low values 0.984 | S. cerevisiae deletion strains, locus YLR113W, strain HOG1, hits give low values 1 | S. cerevisiae deletion strains, locus YLR221C, strain rsa3, hits give low values 0.975 | S. cerevisiae deletion strains, locus YLR258W, strain gsy2, hits give low values 0.998 | S. cerevisiae deletion strains, locus YLR262C, strain YPT6 (second series), hits give low values 1.01 | S. cerevisiae deletion strains, locus YLR262C, strain YPT6, hits give low values 1.03 | S. cerevisiae deletion strains, locus YLR268W, strain sec22, hits give low values 0.969 | S. cerevisiae deletion strains, locus YLR320W, strain mms22, hits give low values 0.98 | S. cerevisiae deletion strains, locus YLR330W, strain CHS5, hits give low values 0.998 | S. cerevisiae deletion strains, locus YLR342W, strain FKS1 (second series), hits give low values 1.03 | S. cerevisiae deletion strains, locus YLR342W, strain FKS1, hits give low values 1 | S. cerevisiae deletion strains, locus YLR357W, strain rsc2, hits give low values 0.97 | S. cerevisiae deletion strains, locus YLR370C, strain arc18, hits give low values 0.997 | S. cerevisiae deletion strains, locus YLR371W, strain rom2, hits give low values 0.986 | S. cerevisiae deletion strains, locus YLR384C, strain iki3, hits give low values 1.01 | S. cerevisiae deletion strains, locus YLR418C, strain cdc73, hits give low values 0.904 | S. cerevisiae deletion strains, locus YML016C, strain PPZ1, hits give low values 1 | S. cerevisiae deletion strains, locus YML032C, strain rad52, hits give low values 0.938 | S. cerevisiae deletion strains, locus YML120C, strain ndi1, hits give low values 1.02 | S. cerevisiae deletion strains, locus YML124C, strain tub3, hits give low values 0.993 | S. cerevisiae deletion strains, locus YMR058W, strain fet3, hits give low values 0.961 | S. cerevisiae deletion strains, locus YMR078C, strain ctf18, hits give low values 0.994 | S. cerevisiae deletion strains, locus YMR125W, strain sto1, hits give low values 0.993 | S. cerevisiae deletion strains, locus YMR129W, hits give low values 1 | S. cerevisiae deletion strains, locus YMR205C, strain PFK2, hits give low values 1.02 | S. cerevisiae deletion strains, locus YMR223W, strain ubp8, hits give low values 0.97 | S. cerevisiae deletion strains, locus YMR231W, strain pep5, hits give low values 0.993 | S. cerevisiae deletion strains, locus YMR307W, strain GAS1, hits give low values 1.01 | S. cerevisiae deletion strains, locus YNL067W, strain RPL9B, hits give low values 1.01 | S. cerevisiae deletion strains, locus YNL071W, strain lat1, hits give low values 0.99 | S. cerevisiae deletion strains, locus YNL128W, strain TEP1, hits give low values 1.03 | S. cerevisiae deletion strains, locus YNL153C, strain GIM3, hits give low values 1.01 | S. cerevisiae deletion strains, locus YNL183C, strain NPR1, hits give low values 0.919 | S. cerevisiae deletion strains, locus YNL209W, strain ssb2, hits give low values 0.994 | S. cerevisiae deletion strains, locus YNL233W, strain BNI4, hits give low values 0.998 | S. cerevisiae deletion strains, locus YNL248C, strain rpa49, hits give low values 0.967 | S. cerevisiae deletion strains, locus YNL250W, strain rad50, hits give low values 0.97 | S. cerevisiae deletion strains, locus YNL271C, strain bni1, hits give low values 0.999 | S. cerevisiae deletion strains, locus YNL298W, strain CLA4, hits give low values 0.986 | S. cerevisiae deletion strains, locus YNL307C, strain MCK1, hits give low values 0.995 | S. cerevisiae deletion strains, locus YNL322C, strain KRE1 (second series), hits give low values 0.997 | S. cerevisiae deletion strains, locus YNR049C, strain mso1, hits give low values 0.995 | S. cerevisiae deletion strains, locus YNR052C, strain pop2, hits give low values 0.989 | S. cerevisiae deletion strains, locus YOL006C, strain TOP1, hits give low values 1.06 | S. cerevisiae deletion strains, locus YOL012C, strain htz1 0.96 | S. cerevisiae deletion strains, locus YOL147C, strain pex11, hits give low values 0.988 | S. cerevisiae deletion strains, locus YOR001W, strain rrp6, hits give low values 1.01 | S. cerevisiae deletion strains, locus YOR061W, strain CKA2, hits give low values 0.994 | S. cerevisiae deletion strains, locus YOR069W, strain VPS5, hits give low values 1 | S. cerevisiae deletion strains, locus YOR070C, strain gyp1, hits give low values 0.998 | S. cerevisiae deletion strains, locus YOR080W, strain dia2, hits give low values 1.01 | S. cerevisiae deletion strains, locus YOR083W, strain WHI5, hits give low values 0.963 | S. cerevisiae deletion strains, locus YOR106W, strain vam3, hits give low values 0.983 | S. cerevisiae deletion strains, locus YOR136W, strain idh2, hits give low values 0.984 | S. cerevisiae deletion strains, locus YOR144C, strain elg1, hits give low values 0.989 | S. cerevisiae deletion strains, locus YOR184W, strain ser1, hits give low values 0.989 | S. cerevisiae deletion strains, locus YOR231W, strain MKK1, hits give low values 0.95 | S. cerevisiae deletion strains, locus YOR265W, strain rbl2, hits give low values 0.996 | S. cerevisiae deletion strains, locus YOR270C, strain vph1, hits give low values 0.972 | S. cerevisiae deletion strains, locus YOR290C, strain snf2, hits give low values 0.986 | S. cerevisiae deletion strains, locus YOR316C, strain cot1, hits give low values 0.992 | S. cerevisiae deletion strains, locus YPL051W, strain arl3, hits give low values 0.966 | S. cerevisiae deletion strains, locus YPL078C, strain atp4, hits give low values 0.991 | S. cerevisiae deletion strains, locus YPL106C, strain sse1, hits give low values 0.956 | S. cerevisiae deletion strains, locus YPL240C, strain hsp82, hits give low values 1.01 | S. cerevisiae deletion strains, locus YPL241C, strain CIN2, hits give low values 1.01 | S. cerevisiae deletion strains, locus YPL256C, strain CLN2, hits give low values 0.982 | S. cerevisiae deletion strains, locus YPR119W, strain clb2, hits give low values 0.987 | S. cerevisiae deletion strains, locus YPR141C, strain kar3, hits give low values 0.993 | S. cerevisiae deletion strains, locus YPR163C, strain tif3, hits give low values 0.992 | S. cerevisiae deletion strains, locus YPR167C, strain met16, hits give low values 0.987 | S. cerevisiae deletion strains, strain wtn01, hits give low values 0.97 | S. cerevisiae strains, strain wild type, hits give low values 1.03
